Bioassay records: PubChem, The Scripps Research Institute Molecular Screening Center
The list is not random: actives were taken first. Their share in the collection is about 3.4%.
KLK7 zymogen act = proKLK7 zymogen activators, primary screen, biochemical, fluorescence intensity | AID 652039, 2013 | activation, % at 7 µM | 370,000 tested, 0.9% active | purified proKLK7, EDANS-DABCYL substrate fluorescence; 100% is mature enzyme control, 0% vehicle;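 active means activation above the mean of all tested compounds plus 3 SD, computed per campaign excluding outliers beyond control limits, cut at about 13% in these data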
sPLA2-III inh = human group III sPLA2 inhibitors, primary screen, biochemical, QFRET, BODIPY PC-A2 liposome substrate; Group 3 secretory phospholipase A2 (Homo sapiens), Q9NZ20; QFRET BODIPY PC-A2 liposome hydrolysis, fluorescence; inhibition, % at 12.2 µM; 370,000 tested, 0.56% active; AID 743126, 2013;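 active means inhibition above mean plus 3 SD of compounds lying within the high and low control bounds, cut at about 19% in these data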;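 further: 0% = median of test compound wells and 100% = no enzyme DMSO wells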
PLC-gamma1 inh = PLC-gamma1 enzyme inhibitors, primary screen, biochemical, fluorescence, purified enzyme; 370,000 tested, 0.84% active; fluorogenic substrate; 1-phosphatidylinositol 4,5-bisphosphate phosphodiesterase gamma-1 (Homo sapiens), P19174; inhibition, % at 12.2 µM; in the data active means inhibition above about 9.5%
ADAM10 inh = human ADAM10 inhibitors, primary screen, biochemical, QFRET, HTS. Disintegrin and metalloproteinase domain-containing protein 10 (Homo sapiens), O14672. recombinant ADAM10, EDANS/DABCYL FRET peptide cleavage, 3 h. inhibition, % at 7 µM. 370,000 tested, 0.62% active;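 active means inhibition above a per-campaign cutoff equal to the mean of compounds falling between control-based bounds plus 3 SD, cut at about 20% in these data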;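 further: 0% = DMSO wells while the 100% control is not disclosed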
PLC-beta3 inh = human PLC-beta3 inhibitors, primary screen, biochemical, fluorescence; 1-phosphatidylinositol 4,5-bisphosphate phosphodiesterase beta-3 (Homo sapiens), Q01970; Purified PLC-beta3, fluorogenic substrate; inhibition, % at 12.2 µM; 370,000 tested, 0.18% active; in the data active means inhibition above about 11%;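 further: 0% = median of compound wells on plate and 100% = full blocker control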
Target sequence (Q01970 whole entry, looked up): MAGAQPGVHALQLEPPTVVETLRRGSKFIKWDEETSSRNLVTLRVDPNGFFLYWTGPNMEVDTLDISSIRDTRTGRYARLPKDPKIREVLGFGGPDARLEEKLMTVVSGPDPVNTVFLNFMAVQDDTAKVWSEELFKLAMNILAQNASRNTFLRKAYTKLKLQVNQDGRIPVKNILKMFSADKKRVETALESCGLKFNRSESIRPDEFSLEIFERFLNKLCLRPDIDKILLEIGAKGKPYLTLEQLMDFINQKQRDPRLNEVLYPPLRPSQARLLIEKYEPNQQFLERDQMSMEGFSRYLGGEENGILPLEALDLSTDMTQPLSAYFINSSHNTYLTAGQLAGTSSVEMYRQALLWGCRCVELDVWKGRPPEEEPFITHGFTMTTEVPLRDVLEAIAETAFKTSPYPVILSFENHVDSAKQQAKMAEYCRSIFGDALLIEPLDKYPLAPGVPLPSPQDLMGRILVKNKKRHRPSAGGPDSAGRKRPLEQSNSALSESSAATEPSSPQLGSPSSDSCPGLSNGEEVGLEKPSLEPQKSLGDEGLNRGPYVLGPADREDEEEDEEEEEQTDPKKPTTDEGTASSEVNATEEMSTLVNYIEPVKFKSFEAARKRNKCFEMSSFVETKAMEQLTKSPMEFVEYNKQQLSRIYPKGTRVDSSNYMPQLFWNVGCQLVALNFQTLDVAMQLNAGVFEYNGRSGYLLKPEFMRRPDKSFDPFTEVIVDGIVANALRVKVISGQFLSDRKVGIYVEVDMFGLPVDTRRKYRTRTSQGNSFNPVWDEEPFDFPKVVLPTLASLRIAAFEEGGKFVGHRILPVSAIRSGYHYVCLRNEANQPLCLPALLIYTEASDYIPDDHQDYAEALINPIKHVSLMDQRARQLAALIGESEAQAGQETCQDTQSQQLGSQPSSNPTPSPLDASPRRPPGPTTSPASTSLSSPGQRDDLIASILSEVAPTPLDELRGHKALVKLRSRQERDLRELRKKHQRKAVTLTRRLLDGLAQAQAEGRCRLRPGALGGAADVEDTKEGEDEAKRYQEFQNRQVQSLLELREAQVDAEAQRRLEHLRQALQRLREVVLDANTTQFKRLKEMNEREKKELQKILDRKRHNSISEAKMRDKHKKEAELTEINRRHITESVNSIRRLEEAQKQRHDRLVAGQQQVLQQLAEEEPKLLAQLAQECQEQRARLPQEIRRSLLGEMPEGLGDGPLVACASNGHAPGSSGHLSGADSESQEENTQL
ADAM17 inh = ADAM17 inhibitors, primary screen, biochemical, QFRET; recombinant ADAM17, EDANS/DABCYL FRET peptide cleavage; AID 720648, 2013; Disintegrin and metalloproteinase domain-containing protein 17 (Homo sapiens), P78536; inhibition, % at 6.95 µM; 370,000 tested, 0.83% active;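 active means inhibition above the mean of compounds lying between control limits plus 3 SD, set per campaign, cut at about 8.5% in these data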;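 further: 0% = DMSO-only wells as the low control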
hGIII sPLA2 conf = human group III sPLA2 inhibitors, confirmation, biochemical, QFRET, triplicate; shares compounds with sPLA2-III inh; recombinant hGIII-sPLA2, BODIPY PC-A2 QFRET fluorescence; inhibition, % at 12.2 µM; 2,000 tested, 34% active; AID 743280, 2014;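 active means mean inhibition across triplicates above the hit cutoff set in the earlier primary screen, cut at about 19% in these data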;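 further: 0% = enzyme with DMSO and 100% = DMSO wells lacking enzyme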
BODIPY interf = 535nm fluorescence optical interference, confirmation, artefact control for HGIII-sPLA2 inhibitor project, biochemical, QFRET | 2,000 tested, 8.5% active | AID 743282, 2014 | inhibition, % at 12.2 µM | BODIPY FL product fluorescence interference | shares compounds with sPLA2-III inh;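 active means average inhibition above the solvent-only control mean plus 3 SD, cut at about 6% in these data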;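 further: 0% = DMSO with substrate plus product and 100% = DMSO with substrate alone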
535nm interf DR = 535nm fluorescence optical interference, dose response, artefact control for HGIII-sPLA2 inhibitor project, biochemical, QFRET | AID 743455, 2014 | BODIPY FL product fluorescence interference, cell-free | shares compounds with sPLA2-III inh | IC50, µM | 240 tested, under 10 active;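 active means IC50 at or below 10 µM; inactive means IC50 above 10 µM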
Numbers without * were called inactive; i = inactive; nt = not tested or not shown.

SMILES	KLK7 zymogen act	sPLA2-III inh	PLC-gamma1 inh	ADAM10 inh	PLC-beta3 inh	ADAM17 inh	hGIII sPLA2 conf	BODIPY interf	others
O=C(OCCC12CC3CC(CC(C3)C1)C2)c1ccc(NCc2cc(O)ccc2O)cc1	0	21*	0	-6	-3	4	21*	13*
COc1cccc(N=Nc2ccc(O)c3ncccc23)c1	0	25*	3	16	3	7	51*	14*
O=C(COC(=O)c1ccco1)NC1CCCC1	1	1	1	-4	-5	0	nt	nt
COc1ccc(C=NN(C)C(=O)Nc2cccc(Cl)c2)cc1OC	0	-1	-2	-4	1	0	nt	nt
Cc1ccc2nc3[nH]c(=O)[nH]c(=O)c3c(N)c2c1	7	3	-115	i	-151	-292	nt	nt
C[C@@H]1ON(C)[C@H]2C[C@H]3c4cc(-c5ccccc5)ccc4CCN3C[C@@H]12	1	-1	-31	-32	-38	-9	nt	nt
CN(C)S(=O)(=O)c1cccc(NC(=S)N/N=C/c2cc(Br)ccc2O)c1	-53	39*	i	-18	i	-3	28*	11*
CCC(=O)NC(c1ccco1)c1cc(Br)c2cccnc2c1O (centres undefined)	0	23*	-22	10	-26	2	16	-8
CCOC(=O)N1CCC(NC(=O)c2ccc3c(c2)N(Cc2ccc(C)cc2)CCS3)CC1	-12	2	-76	-253	-100	-49	nt	nt
Cc1nn2c(COc3ccc(NC(=O)c4ccccc4Cl)cc3)nnc2c2ccccc12	-1	-4	-1	2	-3	0	nt	nt
OC(COCc1ccc(Cl)cc1)CN1CCc2ccccc2C1 (centres undefined)	0	23*	3	-14	-5	-4	0	-22
O=C(N1CCOCC1)C12CC3CC(C1)CC(n1cnc(Cl)n1)(C3)C2	-1	21*	-1	-8	-4	-2	1	-3
C/C(=N\Nc1ncc(Cl)cc1Cl)c1ccc2c(c1)OCO2	0	20*	0	-7	-9	-2	4	-5
O=C(NNC(=O)c1cccc2ccccc12)c1ccc(Cl)cc1Cl	0	-18	1	-4	4	-3	nt	nt
Cc1cc(SCC(=O)NN=C2CCN(C(C)C)CC2)c(C)cc1Br	0	22*	-3	9	-4	-1	4	-16
Cc1nc(N2CCN(C(=O)C3CC3)CC2)c2c3c(sc2n1)CC(C)CC3 (centres undefined)	nt	5	0	-42	-1	-6	nt	nt
CCOC(=O)N1CCN(C(=O)CSc2nc(CC)nc3c2c(=O)n(C)c(=O)n3C)CC1	0	21*	1	-5	-5	-5	-1	-20
CC(=O)CC[C@@H]1CC[C@]2(CCCN(S(C)(=O)=O)C2)O1	0	22*	5	-14	-2	-2	-2	-6
COc1ccc(C(=O)NC(=S)Nc2ccc(N3CCN(C(C)=O)CC3)cc2)cc1[N+](=O)[O-]	0	21*	-2	-1	-5	1	10	-18
COc1ccc2[nH]c(N=Nc3ccccc3C)c(O)c2c1	1	25*	-1	-8	-2	-2	10	2
COc1ccc(N2CCN(C(=O)c3cc4c(s3)-c3ccccc3OC4)CC2)cc1	4	-1	-68	-310	-83	-86	nt	nt
Cc1cccc(-n2ccnc2SCC(=O)O)c1C	-1	7	0	-3	-6	-4	nt	nt
CC(C)C(=O)Nc1ccc(C(=O)NNC(=S)NC(=O)c2ccccc2[N+](=O)[O-])cc1	0	21*	5	3	0	0	18	-4
O=C(COc1ccc(S(=O)(=O)N2CCCC2)cc1)NCC1CCCO1 (centres undefined)	0	-3	-2	-8	-2	-4	nt	nt
CNC(=S)NNC(=O)c1ccccc1Cl	0	3	7	11	-2	6	nt	nt
SMILES	KLK7 zymogen act	sPLA2-III inh	PLC-gamma1 inh	ADAM10 inh	PLC-beta3 inh	ADAM17 inh	hGIII sPLA2 conf	BODIPY interf	others
CC(C)(C)NC(=S)NNC(=O)c1ccccc1Cl	0	22*	-3	8	-4	6	23*	-5
O=C(CCCC(=O)c1ccccc1)NCc1ccccc1	0	5	0	1	-1	0	nt	nt
CC1(C)CC2C1CCC1(O)CC2(C)CCC1N(O)c1ccc(C(=O)NCCO)cn1 (centres undefined)	0	21*	1	-11	-4	-2	24*	-7
Cc1onc(-c2ccccc2)c1C(=O)NNC(=S)NC(=O)c1ccc2c(c1)OCO2	0	27*	-3	6	-11	2	43*	-11	535nm interf DR=>122
CCOc1cc(CNc2ccc3c(c2)OCCO3)cc(Br)c1OCC	1	23*	-1	8	-4	1	34*	-4	535nm interf DR=>122
O=C(COC(=O)/C=C/c1cccc(Br)c1)Nc1cccc(S(=O)(=O)NC2=NCCC2)c1	0	-19	0	4	-6	2	nt	nt
O=C(OCC(=O)N(C1CCCCC1)C1CCCCC1)c1ccc(Cl)nc1	0	1	1	-1	1	-1	nt	nt
Cn1c(=O)cc(OCCCC(=O)Nc2cc(-c3ccncc3)ccn2)c2ccccc21	nt	3	0	-12	0	1	nt	nt
COc1ccc(CC(N)c2csc(NC(=O)c3cc(C(C)(C)C)nn3Cc3ccccc3)n2)cc1 (centres undefined)	-1	24*	-3	-12	0	2	4	-5
CN1CCCC1CCNc1ccc2sc3ccccc3c(=O)c2c1 (centres undefined)	0	7	-50	-15	-69	-3	nt	nt
